The panel holds about 79,000 compounds, 15% with a hit somewhere; the sample as a whole holds those more often. Activity calls are given as the source filed them. Cut-off read from the data, not from the text of the source: active = growth inhibition above about 70%; inactive = the rest.
Experiments:
[1] = NCI Yeast Anticancer Drug Screen. Data for the rad52 strain (AID 147);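 note: 0% = growth of vehicle-treated control cultures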; conditions: S. cerevisiae rad52 mutant growth inhibition, active compounds read high
In short: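 Vehicle-treated cultures served as the reference for growth inhibition of compound-exposed yeast bearing a DNA repair mutation.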

[2] = NCI Yeast Anticancer Drug Screen. Data for the wt1 strain (AID 149);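 note: 0% = growth of vehicle-treated wt1 cultures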; conditions: S. cerevisiae wt1 strain (SPY 50644) growth inhibition, active compounds read high
In short: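 Measured: growth of wt1 yeast under compound versus vehicle treatment, reported as inhibition.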

[3] = NCI Yeast Anticancer Drug Screen. Data for the rad50EPP+ strain (AID 151);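 note: 0% = growth of vehicle-treated control cultures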; conditions: S. cerevisiae rad50 mutant strain, active compounds read high
In short: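 In this screen, rad50EPP+ yeast were exposed to compounds. Growth inhibition was scored against vehicle-treated controls.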

[4] = NCI Yeast Anticancer Drug Screen. Data for the rad50 strain (AID 155);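 note: 0% = growth of vehicle-only cultures of the same strain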; conditions: S. cerevisiae rad50 strain growth inhibition, active compounds read high
In short: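 Growth of the mutant yeast was measured after compound exposure and referenced to vehicle-treated cultures.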

[5] = NCI Yeast Anticancer Drug Screen. Data for the mec2-1 strain (AID 157); conditions: S. cerevisiae mec2-1 strain, active compounds read high
In short: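 Vehicle-treated cultures served as reference for growth inhibition of compound-exposed mec2-1 yeast.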

[6] = NCI Yeast Anticancer Drug Screen. Data for the rad14 strain (AID 159);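 note: 0% = growth of vehicle-treated control cultures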; conditions: S. cerevisiae rad14 strain growth inhibition, active compounds read high
In short: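 Here, inhibition of yeast growth was measured after compound exposure, using a strain with a genetic defect in DNA damage repair and vehicle-treated cultures as the reference.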

[7] = NCI Yeast Anticancer Drug Screen. Data for the sgs1 mgt1 strain (AID 161);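 note: 0% = growth of cultures given vehicle only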; conditions: S. cerevisiae sgs1 mgt1 strain, active compounds read high
In short: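 Genetically altered yeast, compound exposure, growth inhibition relative to vehicle.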

[8] = NCI Yeast Anticancer Drug Screen. Data for the CLN2oe strain (AID 163);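 note: 0% = growth of vehicle-only control cultures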; conditions: S. cerevisiae CLN2oe strain, active compounds read high
In short: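 Inhibition relative to vehicle-treated yeast is reported. Cells: strain with genetic alteration in cell-cycle control, grown with compound.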

[9] = NCI Yeast Anticancer Drug Screen. Data for the wt2 strain (AID 169);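 note: 0% = growth of vehicle-treated yeast cultures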; conditions: S. cerevisiae wt2 strain growth inhibition, active compounds read high
In short: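 Inhibition of yeast growth was determined after compound treatment, normalised to controls receiving only vehicle.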

[10] = NCI Yeast Anticancer Drug Screen. Data for the mlh1 strain (AID 171);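 note: 0% = growth of vehicle-treated control cultures of the same strain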; conditions: S. cerevisiae mlh1 strain growth inhibition, active compounds read high
In short: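 Vehicle-normalised growth inhibition of a repair- or checkpoint-altered yeast strain following compound treatment.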

[11] = NCI Yeast Anticancer Drug Screen. Data for the sgs1 strain (AID 173);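 note: 0% = growth of vehicle-only control cultures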; conditions: S. cerevisiae sgs1 mutant, active compounds read high
In short: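 Screen format: yeast with repair or checkpoint alterations, compound exposure, growth read relative to vehicle.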

[12] = NCI Yeast Anticancer Drug Screen. Data for the mlh1 rad18 strain (AID 175); conditions: S. cerevisiae mlh1 rad18 strain growth inhibition, active compounds read high
In short: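 Vehicle-treated cultures served as the reference for growth inhibition in a yeast strain carrying DNA damage repair alterations exposed to each compound.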

[13] = NCI Yeast Anticancer Drug Screen. Data for the rad18 strain (AID 177); conditions: S. cerevisiae rad18 mutant growth inhibition, active compounds read high
In short: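 Test articles were incubated with altered yeast defective in DNA damage repair. Results are given as inhibition of growth versus vehicle.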

[14] = NCI Yeast Anticancer Drug Screen. Data for the cln2 rad14 strain (AID 165);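 note: 0% = growth equal to vehicle treated cultures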; conditions: S. cerevisiae cln2 rad14 strain, active compounds read high
In short: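 Each compound was tested on cln2 rad14 yeast. Inhibition of growth was calculated against vehicle-exposed controls.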

[15] = NCI Yeast Anticancer Drug Screen. Data for the bub3 strain (AID 167); conditions: S. cerevisiae bub3 mutant strain, active compounds read high
In short: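 Whole-cell yeast assay. The mutant strain was incubated with compounds, and growth inhibition was determined by comparison with vehicle-treated cells.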

[16] = at 5.0 µM (retest, dose inferred, filed as 0.5)
[17] = at 50.0 µM (retest, dose inferred, filed as 5.0)

Measured: growth inhibition

CCOC(=O)CNC(=O)c1[nH]cnc1/N=N/N(C)C
active: [1]; at 100.0 µM 98% | [2]; at 100.0 µM 98% | [4]; at 50.0 µM 89.6% | [4]; at 100.0 µM 97% | [5]; at 50.0 µM 90.3% | [5]; at 100.0 µM 98% | [6]; at 100.0 µM 97% | [7]; at 50.0 µM 89.5% | [8]; at 100.0 µM 98% | [9]; at 100.0 µM 97% | [10]; at 100.0 µM 98% | [11]; at 100.0 µM 98% | [12]; at 50.0 µM 71.5% | [13]; at 100.0 µM 98%
inactive: [1]; at 1.2 µM -12% | [1]; at 3.7 µM -11% | [1]; at 11.0 µM -12% | [1]; at 33.0 µM 6% | [2]; at 1.2 µM 8% | [2]; at 3.7 µM 9% | [2]; at 11.0 µM 12% | [2]; at 33.0 µM 12% | [3]; at 1.2 µM -23% | [3]; at 3.7 µM -21% | [3]; at 11.0 µM -21% | [3]; at 33.0 µM -30% | [3]; at 100.0 µM -13% | [4]; at 1.2 µM -5% | [4]; at 3.7 µM 4% | [4]; [16] -10% | [4]; at 11.0 µM 2% | [4]; at 33.0 µM 5% | [4]; [17] 7% | [5]; at 1.2 µM -8% | [5]; at 3.7 µM -10% | [5]; [16] -7% | [5]; at 11.0 µM -8% | [5]; at 33.0 µM -6% | [5]; [17] -17% | [6]; at 1.2 µM 2% | [6]; at 3.7 µM 2% | [6]; at 11.0 µM 1% | [6]; at 33.0 µM 1% | [7]; [16] -12% | [7]; [17] -7% | [8]; at 1.2 µM 26% | [8]; at 3.7 µM 23% | [8]; at 11.0 µM 17% | [8]; at 33.0 µM 44% | [9]; at 1.2 µM -2% | [9]; at 3.7 µM 1% | [9]; at 11.0 µM 0% | [9]; at 33.0 µM 1% | [10]; at 1.2 µM 13% | [10]; at 3.7 µM 5% | [10]; at 11.0 µM 4% | [10]; at 33.0 µM 2% | [11]; at 1.2 µM 10% | [11]; at 3.7 µM 1% | [11]; at 11.0 µM -2% | [11]; at 33.0 µM 9% | [12]; [16] -30% | [12]; [17] 59% | [13]; at 1.2 µM 0% | [13]; at 3.7 µM -11% | [13]; at 11.0 µM -13% | [13]; at 33.0 µM -3%

CCOC(=O)Nc1ccc2c(c1)Cc1ccccc1-2
active: [15]; [17] 88% | [15]; at 50.0 µM 87.2%
inactive: [1]; at 1.2 µM -11% | [1]; at 3.7 µM -10% | [1]; at 11.0 µM -7% | [1]; at 33.0 µM -5% | [1]; at 100.0 µM -5% | [2]; at 1.2 µM -2% | [2]; at 3.7 µM 5% | [2]; at 11.0 µM 11% | [2]; at 33.0 µM 7% | [2]; at 100.0 µM 10% | [3]; at 1.2 µM -6% | [3]; at 3.7 µM -13% | [3]; at 11.0 µM 15% | [3]; at 33.0 µM 21% | [3]; at 100.0 µM 21% | [4]; at 1.2 µM -15% | [4]; at 3.7 µM -14% | [4]; [16] 4% | [4]; at 11.0 µM -23% | [4]; at 33.0 µM -22% | [4]; [17] 2% | [4]; at 50.0 µM -9.4% | [4]; at 100.0 µM -9% | [5]; at 1.2 µM -4% | [5]; at 3.7 µM -4% | [5]; [16] 1% | [5]; at 11.0 µM -6% | [5]; at 33.0 µM -5% | [5]; [17] 12% | [5]; at 50.0 µM -5.5% | [5]; at 100.0 µM -2% | [6]; at 1.2 µM 0% | [6]; at 3.7 µM -8% | [6]; at 11.0 µM 1% | [6]; at 33.0 µM 1% | [6]; at 100.0 µM 3% | [7]; [16] 4% | [7]; [17] 8% | [7]; at 50.0 µM 5.6% | [14]; [16] -8% | [14]; [17] -3% | [14]; at 50.0 µM -19% | [15]; at 1.2 µM 35% | [15]; at 3.7 µM 28% | [15]; [16] 49% | [15]; at 11.0 µM 21% | [15]; at 33.0 µM 21% | [15]; at 100.0 µM 26% | [9]; at 1.2 µM 5% | [9]; at 3.7 µM 9% | [9]; at 11.0 µM 14% | [9]; at 33.0 µM 19% | [9]; at 100.0 µM 14% | [11]; at 1.2 µM -18% | [11]; at 3.7 µM -12% | [11]; at 11.0 µM -4% | [11]; at 33.0 µM 3% | [11]; at 100.0 µM 0% | [12]; [16] -11% | [12]; [17] -25% | [12]; at 50.0 µM 16.4% | [13]; at 1.2 µM -11% | [13]; at 3.7 µM -7% | [13]; at 11.0 µM -4% | [13]; at 33.0 µM -6% | [13]; at 100.0 µM -10%

CC(=O)[C@]1(O)Cc2c(O)c3c(c(O)c2[C@@H](OC2CC(N)C(O)C(C)O2)C1)C(=O)c1c(OCc2ccccc2)cccc1C3=O (some centres not stated)
active: [1]; at 33.0 µM 79% | [1]; at 100.0 µM 94% | [4]; at 33.0 µM 71% | [4]; [17] 83% | [4]; at 50.0 µM 72.8% | [4]; at 100.0 µM 92% | [9]; at 100.0 µM 92%
inactive: [1]; at 1.2 µM 21% | [1]; at 3.7 µM 40% | [1]; at 11.0 µM 59% | [2]; at 1.2 µM -9% | [2]; at 3.7 µM -4% | [2]; at 11.0 µM 5% | [2]; at 33.0 µM -4% | [2]; at 100.0 µM 7% | [3]; at 1.2 µM 18% | [3]; at 3.7 µM 21% | [3]; at 11.0 µM 28% | [3]; at 33.0 µM 46% | [3]; at 100.0 µM 65% | [4]; at 1.2 µM 14% | [4]; at 3.7 µM 24% | [4]; [16] 9% | [4]; at 11.0 µM 44% | [5]; at 1.2 µM 4% | [5]; at 3.7 µM -10% | [5]; [16] -9% | [5]; at 11.0 µM -1% | [5]; at 33.0 µM 2% | [5]; [17] 24% | [5]; at 50.0 µM 12.4% | [5]; at 100.0 µM 28% | [6]; at 1.2 µM 7% | [6]; at 3.7 µM 18% | [6]; at 11.0 µM 18% | [6]; at 33.0 µM 27% | [6]; at 100.0 µM 51% | [7]; [16] 11% | [7]; [17] 46% | [7]; at 50.0 µM 9.95% | [8]; at 1.2 µM 5% | [8]; at 3.7 µM 16% | [8]; at 11.0 µM 27% | [8]; at 33.0 µM 30% | [8]; at 100.0 µM 31% | [14]; [16] 4% | [14]; [17] 35% | [14]; at 50.0 µM -1.65% | [15]; at 1.2 µM -2% | [15]; at 3.7 µM 1% | [15]; [16] 10% | [15]; at 11.0 µM 5% | [15]; at 33.0 µM 18% | [15]; [17] 36% | [15]; at 50.0 µM 17.4% | [15]; at 100.0 µM 33% | [9]; at 1.2 µM -69% | [9]; at 3.7 µM -65% | [9]; at 11.0 µM -53% | [9]; at 33.0 µM -16% | [11]; at 1.2 µM 8% | [11]; at 3.7 µM 4% | [11]; at 11.0 µM 22% | [11]; at 33.0 µM 19% | [11]; at 100.0 µM 53% | [12]; [16] -4% | [12]; [17] 46% | [13]; at 1.2 µM 2% | [13]; at 3.7 µM 7% | [13]; at 11.0 µM 9% | [13]; at 33.0 µM 20% | [13]; at 100.0 µM 55%

From PubChem BioAssay (NCI)
